# Bioassay records deposited in PubChem by Broad Institute.
# TcdB GH inh: TcdB glycohydrolase inhibitors, primary screen, biochemical, single point, plate reader; TcdB glycohydrolase enzymatic assay; Toxin B (Clostridioides difficile), P18177; inhibition, % at 9.99 µM; 350,000 tested, 0.24% active; in the data active means inhibition above about 10%
# BioA inh: M. tuberculosis BioA enzyme inhibitors, primary screen, biochemical, plate reader, single point, HTS; purified M. tuberculosis BioA enzyme; inhibition, % at 9.99 µM; 360,000 tested, 0.096% active; AID 602481, 2012; in the data active means inhibition above about 40%
# Y pestis TopoI: Yersinia pestis topoisomerase I inhibitors, primary screen, biochemical, cleavage product accumulation, plate reader, single point; 360,000 tested, 0.064% active; DNA topoisomerase I (Yersinia pestis CO92); activity, % at 10 µM; AID 504884, 2011; Y. pestis Topo-I cleavage product accumulation; in the data active means activity above about 50%, passing the limit was not always enough
# An asterisk follows results filed as active; · = no result given. In the library only some 0.32% were active in any assay of this set; here they are far more common.
SMILES,TcdB GH inh,BioA inh,Y pestis TopoI
C[C@@H]1CN([C@@H](C)CO)C(=O)c2cc(NS(=O)(=O)c3cn(C)cn3)ccc2O[C@H]1CN(C)C(=O)Nc1ccccc1,0,2,·
Nc1cc(=O)[nH]c(SCC(=O)Nc2cccnc2Cl)n1,1,0,-13
Cc1noc(C)c1S(=O)(=O)Nc1ccc2c(c1)C(=O)N([C@@H](C)CO)C[C@@H](C)[C@@H](CN(C)S(=O)(=O)c1ccc(F)cc1)O2,1,·,·
[O-]/C(=C(\C(=S)Nc1ccc(SC(F)F)cc1)[n+]1cccc(CO)c1)c1ccc(Cl)s1,0,·,61*
C[C@@H]1CN([C@@H](C)CO)S(=O)(=O)c2ccc(Br)cc2O[C@@H]1CN(C)Cc1ccncc1,1,2,·
Nc1ccc(OC(=O)Nc2ccc(O)cc2)cc1,12*,1,-3
CC(C)c1ccc(NS(=O)(=O)c2cccc3cccnc23)cc1,1,0,18
CNC(=O)C[C@H]1CC[C@H]2[C@H](COc3ccc(NS(=O)(=O)c4ccccc4C)cc3C(=O)N2C)O1,6,0,·
CC(C)NC(=O)N(C)C[C@H]1Oc2ccc(NC(=O)C3CC3)cc2C(=O)N([C@@H](C)CO)C[C@H]1C,0,-1,·
CO[C@@H]1CN(C)C(=O)c2cc(NC(=O)Cc3ccccc3)ccc2OC[C@H](C)NC[C@@H]1C,·,0,·
O=C(NCc1ccncc1)[C@@H]1CCCN1C(=O)[C@@H]1CCCN1,12*,·,·
CCC(=O)Nc1ccc2c(c1)OC[C@H](C)N(C(=O)NC(C)C)C[C@@H](C)[C@@H](OC)CN(C)C2=O,11*,-5,·
CC(C(=O)OCC(=O)c1c(N)n(C)c(=O)n(C)c1=O)N1C(=O)c2ccccc2C1=O (stereo not drawn),14*,2,2
C=CC[C@H](CC(=O)N(CCO)Cc1ccccc1)C(=O)NC[C@H](OC(=O)[C@@H](CC=C)CC(=O)OC(C)(C)C)c1ccccc1,1,-2,18
COc1ccc(CNCCc2ccc3c(c2)OCO3)cc1Br,11*,-2,6
C[C@@H]1CCCCO[C@@H](CN(C)C(=O)Nc2ccc(C(F)(F)F)cc2)[C@H](C)CN([C@@H](C)CO)C(=O)c2cc(NS(=O)(=O)c3cccs3)ccc2O1,0,4,·
Cc1cc(OCCn2nc(C(=O)O)c3ccccc3c2=O)ccc1C(C)C,1,-2,83*
CNC(=S)N/N=C/c1c(C(=O)OC)cnn1-c1ccc(F)cc1F,12*,0,-2
C[C@H](CO)N1C[C@H](C)[C@@H](CN(C)C(=O)CCCN(C)C)OCCCC[C@H](C)Oc2ccc(NS(=O)(=O)c3ccc(F)cc3)cc2C1=O,-1,0,·
CCC(=O)N[C@@H]1C=C[C@@H](CC(=O)NCc2ccccc2F)O[C@H]1CO,-3,-5,·
O=C1Nc2ccc(Br)cc2C1Cc1ccccc1F (stereo not drawn),28*,1,5
O=C(C1CCOCC1)N1CC(=O)N2[C@@H](CO)[C@H](c3ccc(C#CC4CCCC4)cc3)[C@@H]2C1,0,·,·
CCCC(=O)Nc1ccc2c(c1)OC[C@H](C)N(CC1CCCC1)C[C@H](C)[C@@H](OC)CN(C)C2=O,30*,-3,·
COc1ccc(COC[C@]23NC(=O)N[C@H](c4ccccc4O2)[C@H]3CO)cc1,0,0,·
Cc1noc(C)c1NC(=O)N(C)C[C@@H]1Oc2ccc(N(C)C)cc2C(=O)N([C@H](C)CO)C[C@H]1C,-3,-1,·
SMILES,TcdB GH inh,BioA inh,Y pestis TopoI
COc1cccc(NC(=O)N[C@H]2C=C[C@H](CC(=O)N3CCCCC3)O[C@H]2CO)c1,-1,-2,·
O=C(NCC[C@@H]1CC[C@H](NS(=O)(=O)c2ccc(F)cc2)[C@@H](CO)O1)c1ccccc1F,1,·,·
COc1ccc(-c2ccc3c(c2)[C@H]2[C@H](CCN2C(=O)Cc2cccnc2)[C@@H](CO)N3C)cc1,11*,1,·
C/C(=N\NC(=O)c1ccc(O)cc1)c1ccc(N2CCOCC2)cc1,-1,·,14
C[C@@H]1CN([C@H](C)CO)C(=O)c2cc(NC(=O)Nc3cccc4ccccc34)ccc2O[C@@H](C)CCCCO[C@@H]1CN(C)S(=O)(=O)c1cccs1,·,-2,·
COc1cc(NC(=O)CCc2nnc3ccc(N4CCN(c5cccc(OC)c5)CC4)nn23)cc(OC)c1,1,-1,16
Cc1cccc(C)c1NS(=O)(=O)c1cc2c3c(c1)CC(=O)N3CCC2,-1,0,4
Oc1ccc(CCNc2ncnc3ccc(Cl)cc23)cc1,11*,0,-4
O=C(C[C@@H]1C[C@@H]2c3cc(NC(=O)c4ccc5c(c4)OCO5)ccc3O[C@@H]2[C@@H](CO)O1)NCc1cccc(F)c1,17*,0,·
Cc1cc(N2C(=O)C(O)=C(C(=O)c3cc4ccccc4o3)C2c2ccc([N+](=O)[O-])cc2)no1 (stereo not drawn),1,-1,6
NS(=O)(=O)c1cccc(NC(=S)NCc2ccc3c(c2)OCO3)c1,2,0,8
C=CCn1c(SCCN2C(=O)c3ccccc3C2=O)nc2scc(-c3ccc(F)cc3)c2c1=O,1,·,6
COc1ccc2c3c([nH]c2c1)[C@@H](CO)N(C(=O)C1CCC1)CC31CCN(S(C)(=O)=O)CC1,0,·,·
Cc1ccc(NC(=S)/C(=C(\[O-])c2ccc(Cl)s2)[n+]2cccc(CO)c2)cc1C,0,0,22
CC(C)(C)OC(=O)NCc1ccc(NC(=O)c2nc[nH]c2C(=O)NCCNC(=O)c2[nH]cnc2C(=O)Nc2ccc(CNC(=O)OC(C)(C)C)cc2)cc1,·,0,79*
COC(=O)C[C@H]1C[C@@H]2c3cc(NS(=O)(=O)c4ccc(OC)cc4)ccc3O[C@@H]2[C@@H](CO)O1,·,2,·
Cc1noc(C)c1S(=O)(=O)Nc1ccc2c(c1)C(=O)N([C@@H](C)CO)C[C@@H](C)[C@H](CN(C)C(=O)CCCN(C)C)OCCCC[C@@H](C)O2,·,-1,·
Cc1nn(C)c(C(=O)N/N=C/c2cccnc2)c1Cl,0,44*,7
O=C1NC(Cc2ccccc2)c2nc3ccccc3c(=O)n2-c2cc3ccccc3cc21 (stereo not drawn),1,-1,51*
Cc1cccc(C(=O)N(Cc2nc3ccccc3c(=O)[nH]2)C2CCCCC2)c1,2,·,54*
COc1ccc(S(=O)(=O)N(C)C)cc1NC(=O)CSc1nncs1,2,15,1
CCOC(=O)N1CCC(c2cc(=O)n3[nH]c(-c4ccccc4)cc3n2)CC1,24*,-1,2
COc1cc(CN2CC3(CN(C(=O)Nc4cccc(F)c4)C3)c3c(n(C)c4cc(OC)ccc34)[C@H]2CO)cc(OC)c1,-1,·,·
C[C@@H]1CN([C@@H](C)CO)C(=O)Cc2cc(NS(C)(=O)=O)ccc2O[C@@H]1CN(C)C(=O)Nc1cccc2ccccc12,0,-1,·
Cc1ccc(Cc2c(C)nc3nc(SCC(=O)NCCCN4CCCC4)nn3c2C)cc1,0,·,6
CCC(=O)N1[C@@H]2Cn3c(ccc(-c4ccc(F)cc4)c3=O)[C@H]1[C@@H](C(=O)N(C)C)[C@@H]2CO,0,-1,·
Cc1cccc(CN2CCCN(Cc3ccc(Cl)cc3)S2(=O)=O)c1,0,·,57*
CCCC#Cc1cnc2c(c1)C(=O)N([C@@H](C)CO)C[C@H](C)[C@@H](CN(C)C(=O)C1CCC1)O2,0,3,·
Cc1ccc(OCc2cc(C(=O)N3CCCCCCC3)no2)cc1C,1,0,27
CCN(CC)S(=O)(=O)c1ccc(NC(=O)c2ccc(NS(C)(=O)=O)cc2)cc1,·,-2,5
